LmPK inh: qHTS Assay for Inhibitors of Leishmania Mexicana Pyruvate Kinase (LmPK) | Potency, µM (top dose mostly 57.5 µM), inactives show at the top dose activity change, negative = inhibition, usual class: inhibitors | purified LmPK, Kinase-Glo ATP luminescence, 1 h | 0.37% of 290,000 active; active means well fitted curve in the direction sought with a large enough effect; inconclusive means small, poorly fitted or top-dose-only effect, or another doubt; inactive means no such curve, though single readings can be large; an effect the other way counts as inactive or inconclusive; further: potency means the concentration at half of the fitted maximal effect; on the % scale 0 is the no-effect control and ±100 the full control effect
Target sequence (Q27686 whole entry, looked up): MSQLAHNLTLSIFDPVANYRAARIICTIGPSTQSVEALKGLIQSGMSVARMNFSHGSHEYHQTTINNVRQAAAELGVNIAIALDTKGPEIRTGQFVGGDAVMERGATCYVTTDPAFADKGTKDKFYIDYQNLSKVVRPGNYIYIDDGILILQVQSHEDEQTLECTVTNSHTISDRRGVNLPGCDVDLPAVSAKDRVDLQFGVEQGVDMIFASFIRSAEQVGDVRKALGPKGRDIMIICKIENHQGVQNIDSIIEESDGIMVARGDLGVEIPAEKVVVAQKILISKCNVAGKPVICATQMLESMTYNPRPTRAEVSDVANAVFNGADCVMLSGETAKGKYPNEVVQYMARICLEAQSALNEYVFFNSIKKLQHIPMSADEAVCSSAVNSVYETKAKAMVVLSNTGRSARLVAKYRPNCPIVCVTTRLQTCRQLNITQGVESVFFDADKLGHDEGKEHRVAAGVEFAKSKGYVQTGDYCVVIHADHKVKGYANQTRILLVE
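0.1 nM LmPK, 0.5 mM PEP, 0.1 mM ADP; 50 mM imidazole pH 7.2, 7 mM MgCl2, 50 mM KCl; 1 h RT. Kinase-Glo luminescence readout, normalized to no-enzyme (full inhibition) and uninhibited wells.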
SARS PLP yeast: qHTS of Yeast-based Assay for SARS-CoV PLP. S. cerevisiae expressing SARS-CoV PLpro, growth rescue. Potency, µM (series often up to 32.9 µM), inactives show at the highest dose activity, positive = growth rescue, hits mostly activators. 0.19% of 330,000 active; further: potency means the concentration at half of the fitted maximal effect; 0% is about no effect; nearly all actives have a fitted effect of over 55% in size
Cycloheximide cs: Cycloheximide Counterscreen for Small Molecule Inhibitors of Shiga Toxin; cell reporter, cycloheximide protein synthesis inhibition counterscreen; max response, %; 12% of 300,000 active; AID 2314, 2010; in the data active means max response mostly above about 13%, no sharp cut-off; inactive means mostly below about 14%; further: read at 38.3 µM for the half of the compounds with a filed dose; 0% is about no effect
NS1 function inh: qHTS Assay for Inhibitors of Influenza NS1 Protein Function; Potency, µM (highest dose often 46.1 µM), inactives show top-dose activity, positive = more growth; 0.4% of 270,000 active; AID 2326, 2010; further: potency means the concentration at half of the fitted maximal effect; actives are rising curves; nearly all actives have a fitted effect of over 50% in size
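Growth recovery, yeast-based: influenza A NS1 expressed in S. cerevisiae causes slow growth, and suppressors are detected by OD600. The parent strain without NS1 is used as positive control.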
TbPYK inhibitor: qHTS of Trypanosoma Brucei Inhibitors; AID 624173, 2012; pyruvate kinase (Trypanosoma brucei), Q57TT1; TbPYK enzyme, Kinase-Glo Plus ATP luminescence, 45 min; 0.12% of 410,000 active; Potency, µM (series often up to 76.8 µM), inactives show top-dose activity, negative = inhibition, hits mostly inhibitors; active means well fitted curve in the direction sought with a large enough effect; inconclusive means small, poorly fitted or top-dose-only effect, or another doubt; inactive means no such curve, though single readings can be large; an effect the other way counts as inactive or inconclusive; further: potency means the concentration at half of the fitted maximal effect; on the % scale 0 is the no-effect control and ±100 the full control effect; nearly all actives have a fitted effect of over 50% in size
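ADP (130 uM final) triggers the TbPYK reaction after compound addition; incubation is 45 min at room temperature. Kinase-Glo Plus is then added and luminescence imaged. Normalized data are fitted to concentration-effect curves.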
Shiga toxin inh: A qHTS for Small Molecule Inhibitors of Shiga Toxin. Vero cells, Shiga toxin protein synthesis inhibition reporter. inhibition, % at 38.7 µM. 9.2% of 290,000 active. AID 2315, 2010; in the data active means inhibition mostly above about 28%, no sharp cut-off; inactive means mostly below about 43%; further: 0% is about no effect
An asterisk follows results filed as active. Shown is part of a subset that was picked to be rich in hits. Unless noted, the call rests on the fitted dose curve.

For CCC(=O)Nc1ccc(NC(=O)c2ccco2)cc1 the results were LmPK inh -16%, SARS PLP yeast -14%, Cycloheximide cs 25*, NS1 function inh -5%, TbPYK inhibitor 1% and Shiga toxin inh 57*.
For CCN(CC)S(=O)(=O)c1cc(NS(=O)(=O)c2cccs2)ccc1C the results were SARS PLP yeast -1% and TbPYK inhibitor 0%.
CNS(=O)(=O)c1cccc(C(=O)OCC(=O)N2CCCC2)c1 was read as LmPK inh -1%, SARS PLP yeast -1%, Cycloheximide cs 5, NS1 function inh 9%, TbPYK inhibitor 6% and Shiga toxin inh -6.
COc1cccc(OCc2cc(C(=O)NCCc3cccc(C)n3)no2)c1 was read as LmPK inh 6%, SARS PLP yeast -2%, Cycloheximide cs 11, NS1 function inh -15%, TbPYK inhibitor -4% and Shiga toxin inh 9.
For O=C(Nc1nccs1)c1ccccn1 the results were LmPK inh -27%, SARS PLP yeast 3%, Cycloheximide cs 67*, TbPYK inhibitor 0% and Shiga toxin inh 97*.
For Cc1nc(-c2ccc(S(=O)(=O)N3CCN(c4cccc(C(F)(F)F)c4)CC3)cc2)co1 the results were TbPYK inhibitor -3%.
For COc1ccc(/C=N/OC(=O)Nc2ccccc2OC)cc1 the results were LmPK inh inconclusive, SARS PLP yeast -3%, Cycloheximide cs 42*, NS1 function inh -4%, TbPYK inhibitor -2% and Shiga toxin inh 94*.
`Fc1ccc(NC(=S)NCCc2ccccn2)cc1` gave LmPK inh -5%, SARS PLP yeast -1%, Cycloheximide cs 23, NS1 function inh 2%, TbPYK inhibitor -8% and Shiga toxin inh 7.
CCOc1cc(N2CCOCC2)c(OCC)cc1NC(=O)CN1CCCC(C)C1 (configuration not stated) was read as LmPK inh 0%, SARS PLP yeast -7%, Cycloheximide cs 15*, NS1 function inh -11%, TbPYK inhibitor -2% and Shiga toxin inh -6.
Screening O=C(O)c1ccc(N/N=C/c2ccc(-c3ccc(Cl)cc3Cl)o2)cc1 returned LmPK inh 0%, SARS PLP yeast -4%, Cycloheximide cs 39*, NS1 function inh 7%, TbPYK inhibitor 0% and Shiga toxin inh 111*.
For Cc1ccc(NC(=O)c2ocnc2C)cc1Cl the results were LmPK inh -21%, SARS PLP yeast -10%, Cycloheximide cs 52*, NS1 function inh -17%, TbPYK inhibitor -13% and Shiga toxin inh 70*.
Screening O=C(CCC1CCCN(C(=O)c2ccoc2)C1)NCc1ccccc1F (configuration not stated) returned LmPK inh 3%, SARS PLP yeast 0%, Cycloheximide cs 14, NS1 function inh 0%, TbPYK inhibitor -1% and Shiga toxin inh 16.
O=C(Nc1ccc(O)cc1)C1CCCO1 (configuration not stated) was read as LmPK inh 8%, SARS PLP yeast 0%, Cycloheximide cs -2, NS1 function inh -7%, TbPYK inhibitor 2% and Shiga toxin inh 8.
`COc1ccc(N2CCN(CC(O)COc3ccccc3[N+](=O)[O-])CC2)cc1` (configuration not stated) gave LmPK inh 2%, SARS PLP yeast 7%, Cycloheximide cs -2, NS1 function inh 19%, TbPYK inhibitor -6% and Shiga toxin inh 7.
For COc1ccc(CNC(=O)Cc2c(C)c3c(cc(C)c4c(C)coc43)oc2=O)cc1OC the results were TbPYK inhibitor 3%.
Screening CCN(C(=O)/C=C/c1ccc2c(c1)OCO2)c1ccccc1 returned LmPK inh 0%, SARS PLP yeast 14%, Cycloheximide cs 21*, NS1 function inh -20%, TbPYK inhibitor -9% and Shiga toxin inh 43*.
`O=C(C1COc2ccccc2O1)N1CCN(c2nc3c(F)cccc3s2)CC1` (configuration not stated) gave TbPYK inhibitor 10%.
Screening COc1ccc(/C=N/N2CCN(c3ccccc3OC)CC2)cc1OC returned LmPK inh -5%, SARS PLP yeast -2%, Cycloheximide cs 17*, NS1 function inh -35%, TbPYK inhibitor 2% and Shiga toxin inh 36.
CCC1CCc2sc(C(=O)N(C)CC(=O)Nc3ccc(OC)cc3)cc2C1 (configuration not stated) was read as SARS PLP yeast -7% and TbPYK inhibitor -5%.
For CCOC(=O)C(C(=O)NCc1ccc(F)cc1)c1ncc(C(F)(F)F)cc1Cl (configuration not stated) the results were LmPK inh 1%, SARS PLP yeast 3%, Cycloheximide cs 17*, NS1 function inh 4%, TbPYK inhibitor 2% and Shiga toxin inh 12.
CCN(CC)c1ccc(C(=O)N2CCC(c3ccncc3)CC2)cc1 was read as TbPYK inhibitor -4%.
COc1ccc(OCC(=O)O/N=C(\N)c2ccc(OC)cc2)cc1 was read as LmPK inh 2%, SARS PLP yeast -2%, Cycloheximide cs 8, NS1 function inh -9%, TbPYK inhibitor 8% and Shiga toxin inh 25.
Screening COc1ccc2c(c1)CC/C2=N\NC(=O)c1ccccc1 returned LmPK inh -3%, SARS PLP yeast -9%, Cycloheximide cs 64*, NS1 function inh 2%, TbPYK inhibitor -4% and Shiga toxin inh 75*.
`O=C(Nc1ccccc1Cl)OC1CN2CCC1CC2` (configuration not stated) gave LmPK inh -5%, SARS PLP yeast -1%, Cycloheximide cs 12, NS1 function inh 3%, TbPYK inhibitor 2% and Shiga toxin inh 8.
For Cc1cccc(NC(=O)COc2ccccc2)c1 the results were LmPK inh 1%, SARS PLP yeast -2%, Cycloheximide cs 33*, NS1 function inh -60%, TbPYK inhibitor 0% and Shiga toxin inh 129*.
`O=C(NCc1ccc(F)cc1)C(C(=O)NCc1ccc(F)cc1)c1ncc(C(F)(F)F)cc1Cl` gave LmPK inh -4%, SARS PLP yeast 12%, Cycloheximide cs 7, NS1 function inh 1%, TbPYK inhibitor 0% and Shiga toxin inh 1.
For O=C1C(=O)N(c2nccs2)C(c2ccccc2)/C1=C(\O)c1ccc2c(c1)OCCO2 (configuration not stated) the results were LmPK inh 0%, SARS PLP yeast -3%, Cycloheximide cs 15, NS1 function inh 17% and Shiga toxin inh 22.
Screening Cc1ccc(C)c(NC(=O)c2cc(=O)c3ccccc3o2)c1 returned LmPK inh -1%, SARS PLP yeast -37%, Cycloheximide cs 33*, NS1 function inh -34%, TbPYK inhibitor -1% and Shiga toxin inh 17.
For CCN(C(=O)CSc1nc2ccccc2o1)c1c(N)n(Cc2ccccc2)c(=O)[nH]c1=O the results were SARS PLP yeast -1% and TbPYK inhibitor 3%.
For COc1cc(/C=N/Nc2nc(=O)[nH]nc2C)cc(OC)c1O the results were LmPK inh 2%, SARS PLP yeast 0%, Cycloheximide cs 27*, NS1 function inh 1%, TbPYK inhibitor -6% and Shiga toxin inh 94*.
